Molecules are shown by their SMILES. Inconclusive results are not listed. Activity calls are given as the source filed them. Calls follow the shape of the dose curve; as a rule, active = well fitted curve in the direction sought with a large enough effect; inconclusive = small, poorly fitted or top-dose-only effect, or another doubt; inactive = no such curve, though single readings can be large; an effect the other way counts as inactive or inconclusive.

A short description of experiment [1]: qHTS of pediatric cancer cell lines to identify multiple opportunities for drug repurposing: Primary screen for Saos-2 cells (AID 1347097). Also: nearly all actives have a fitted effect of over 40% in size. Also: potency is read from the fitted curve at half-maximal effect. In short, it runs like this: (§1)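 Following a 5-hour attachment period, cells at 500-1,000/well received compounds and were cultured for 48 hours. CellTiter-Glo was added and luminescence read to estimate viable, metabolically active cells.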
(In qHTS, concentration-response curves come from the screen itself.)

Experiment [2] can be described thus: qHTS of pediatric cancer cell lines to identify multiple opportunities for drug repurposing: Primary screen for SK-N-SH cells (AID 1347098). Also: nearly all actives have a fitted effect of over 65% in size. Also: potency is read from the fitted curve at half-maximal effect. In short, it runs like this:
(§2)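 Cells (500-1,000/well) rested 5 h, then received compounds for 48 h; metabolically active cells were measured by CellTiter-Glo luminescence. Final concentrations spanned up to 46 µM (MIPE, 11-point) or 0.59 nM-46 µM (NPC, 8-point) in primary screens, 11-point in follow-ups.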

Experiment [3] can be described thus: qHTS of pediatric cancer cell lines to identify multiple opportunities for drug repurposing: Primary screen for NB1643 cells (AID 1347099). Also: nearly all actives have a fitted effect of over 50% in size. Also: potency is read from the fitted curve at half-maximal effect. The essentials: as §1
A short description of experiment [4]: qHTS of pediatric cancer cell lines to identify multiple opportunities for drug repurposing: Primary screen for BT-12 cells (AID 1347101). Also: nearly all actives have a fitted effect of over 25% in size. Also: potency is read from the fitted curve at half-maximal effect. In short, it runs like this: as §2
Experiment [5] in a line: qHTS of pediatric cancer cell lines to identify multiple opportunities for drug repurposing: Primary screen for Rh18 cells (AID 1347102). Also: nearly all actives have a fitted effect of over 65% in size. Also: potency is read from the fitted curve at half-maximal effect. In short, it runs like this: (§3)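 Cells (500-1,000/well) in growth media were settled 5 h at 37 degrees C, then given compounds for 48 h. Viability was read as CellTiter-Glo luminescence. Primary runs used MIPE at 11 points (0.78 nM-46 µM) and NPC at 8 points (0.59 nM-46 µM); follow-ups used 11 points.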

Experiment [6] in a line: qHTS of pediatric cancer cell lines to identify multiple opportunities for drug repurposing: Primary screen for OHS-50 cells (AID 1347103). Also: nearly all actives have a fitted effect of over 40% in size. Also: potency is read from the fitted curve at half-maximal effect. The essentials: as §2
Experiment [7] can be described thus: qHTS of pediatric cancer cell lines to identify multiple opportunities for drug repurposing: Primary screen for RD cells (AID 1347104). Also: nearly all actives have a fitted effect of over 55% in size. Also: potency is read from the fitted curve at half-maximal effect. The essentials:
as §1

Experiment [8] in a line: qHTS of pediatric cancer cell lines to identify multiple opportunities for drug repurposing: Primary screen for LAN-5 cells (AID 1347100). Also: potency is read from the fitted curve at half-maximal effect. In short, it runs like this: as §3
Experiment [9] can be described thus: qHTS of pediatric cancer cell lines to identify multiple opportunities for drug repurposing: Primary screen for MG 63 (6-TG R) cells (AID 1347105). Also: nearly all actives have a fitted effect of over 50% in size. Also: potency is read from the fitted curve at half-maximal effect. The essentials:
as §1

The nature of experiment [10]: qHTS of pediatric cancer cell lines to identify multiple opportunities for drug repurposing: Primary screen for U-2 OS cells (AID 1347096). Also: nearly all actives have a fitted effect of over 50% in size. The essentials:
as §3

On to `C[C@@]12O[C@@H](C[C@]1(O)CO)n1c3ccccc3c3c4c(c5c6ccccc6n2c5c31)CNC4=O`, for which the Potency was 3.32 µM (active) in [1]; 1.92 µM (active) in experiment [2]; 1.66 µM (active) in experiment [3]; 8.63 µM (active) in experiment [4]; 3.32 µM (active) in experiment [5]; 0.217 µM (active) in experiment [6]. Moreover, the Potency in experiment [7] was 6.62 µM (active).
Consider `Cc1[nH]nc2ccc(-c3cncc(OC[C@@H](N)Cc4ccccc4)c3)cc12`, for which the Potency was 2.96 µM (active) in experiment [1]; 1.52 µM (active) in [2]; 0.935 µM (active) in experiment [3]; 0.372 µM (active) in experiment [8]; 1.72 µM (active) in [4]; 3.32 µM (active) in experiment [5]. The Potency in [7] was 3.32 µM (active); in [9], 2.96 µM (active).
Regarding `CC(C)Nc1cc(C(F)(F)F)cc2nc(NC(=O)c3cccnc3)nn12`, the Potency result in experiment [10], in experiment [8], in experiment [4], in experiment [5], in experiment [6] and in experiment [7] was “inactive” each time.
Turning to `C[C@@H](Oc1cc(-c2cnn(C3CCNCC3)c2)cnc1N)c1c(Cl)ccc(F)c1Cl`, the Potency in experiment [1] was 9.35 µM (active); in experiment [2], 19.2 µM (active); in [3], 3.72 µM (active); in experiment [8] it was 1.05 µM (active); in experiment [4], 24.3 µM (active); in experiment [5] it was 16.6 µM (active). Also, the Potency in experiment [6] is 2.43 µM (active); in experiment [7], 16.6 µM (active).
In the case of `Nc1ccn([C@@H]2CS[C@H](CO)O2)c(=O)n1`, the Potency result in [1], in experiment [2], in experiment [3], in experiment [8], in experiment [5] and in [7] was “inactive” each time. Also, the Potency entry in [9] was “inactive”.
`CC(C)c1noc(N2CCC(COc3ccc(-c4ccc(S(C)(=O)=O)cc4)nc3)CC2)n1`: the Potency entry in experiment [10], in [3], in experiment [8], in experiment [5] and in experiment [9] was “inactive” throughout. Moreover, the Potency in experiment [6] is 4.32 µM (active).
Take `COc1cc(=C2C=c3ccccc3=N2)[nH]c1=Cc1[nH]c(C)cc1C`: the Potency in experiment [1] was 4.69 µM (active); in experiment [2], 19.2 µM (active); in experiment [3], 14.8 µM (active); in experiment [8], 5.9 µM (active); in experiment [4] it was 6.85 µM (active); in [5] it was 10.5 µM (active). The Potency in experiment [6] was 7.69 µM (active); in experiment [7] it was 2.96 µM (active); in [9], 11.8 µM (active).
For the compound `COc1cc2nccc(Oc3ccc(NC(=O)C4(C(=O)Nc5ccc(F)cc5)CC4)cc3)c2cc1OC`, the Potency in experiment [1] is 18.7 µM (active); in [2], 3.41 µM (active); in experiment [3], 9.35 µM (active); in experiment [8], 1.48 µM (active); in [4], 15.3 µM (active); in experiment [5], 10.5 µM (active). The Potency is 27.3 µM (active) in experiment [6] and 16.6 µM (active) in experiment [7].
In the case of `Cc1cc(Nc2ncnc3ccc(-c4ccc(CNCCS(C)(=O)=O)o4)cc23)ccc1Oc1ccn2ncnc2c1`, the Potency is 2.09 µM (active) in experiment [1]; 21.5 µM (active) in experiment [2]; 16.6 µM (active) in experiment [3]; 14.8 µM (active) in experiment [8]; 6.85 µM (active) in experiment [4]; 20.9 µM (active) in experiment [5]. The figures for the Potency in experiment [7] and in experiment [9] were 16.6 µM (active) and 18.7 µM (active), respectively.
In the case of `Cc1cc(Nc2cc(N3CCN(C)CC3)nc(C=Cc3ccccc3)n2)n[nH]1`, the Potency was 3.03 µM (active) in experiment [1]; 3.5 µM (active) in [2]; 34 µM (active) in [3]; 0.679 µM (active) in [8]; 3.82 µM (active) in experiment [5]; 2.22 µM (active) in experiment [6]. Besides, the Potency in experiment [7] and in experiment [9] was 21.5 µM (active) in each case.
Consider `CCC[C@H](NC(=O)C(C#N)=Cc1cccc(Br)n1)c1ccccc1`, for which the Potency in experiment [1] was 33.2 µM (active); in [2] it was 24.1 µM (active); in experiment [3], 7.43 µM (active); in experiment [8], 14.8 µM (active); in [4], 27.3 µM (active); in [5], 14.8 µM (active). For the same compound, the Potency is 12.2 µM (active) in experiment [6] and 13.2 µM (active) in [7].
On to `Cc1nc2cnc3ccc(C#Cc4cccnc4)cc3c2n1-c1ccc(C(C)(C)C#N)cc1`, for which the Potency in experiment [1] is 0.235 µM (active); in [2], 0.0681 µM (active); in experiment [3], 3.32 µM (active); in experiment [8], 5.9 µM (active); in experiment [5], 1.18 µM (active); in [6], 0.0968 µM (active). Also, the Potency in experiment [7] is 0.0833 µM (active).
As for `O=C(c1ccc(Nc2nccc(-c3cc4ccccc4s3)n2)cc1)N1CCC(N2CCCC2)CC1`, the Potency in experiment [1] was 16.6 µM (active); in experiment [2], 19.2 µM (active); in experiment [3] it was 11.8 µM (active); in [8], 11.8 µM (active); in experiment [4], 27.3 µM (active); in [5], 14.8 µM (active). Also, the figures for the Potency in experiment [6], in experiment [7] and in [9] were 7.69 µM (active), 10.5 µM (active) and 18.7 µM (active), respectively.
`Cc1nc2ccc(CN(C)c3ccc(C(=O)N[C@@H](CCC(=O)O)C(=O)O)s3)cc2c(=O)[nH]1`: the Potency entry in [10], in [3], in [5] and in experiment [7] was “inactive” in each case.
On to `COc1ccc2c(OCc3nnc4ccc(-c5ccccc5)nn34)ccnc2c1`, for which the Potency result in experiment [1], in experiment [2], in experiment [3], in experiment [8], in [4] and in experiment [5] was “inactive” in each case. Also, the Potency entry in [6], in experiment [7] and in experiment [9] was “inactive” in each case.
As to `Cc1cnc(-c2cnc(NCCNc3ccc(C#N)cn3)nc2-c2ccc(Cl)cc2Cl)[nH]1`, the Potency result in experiment [10] and in experiment [6] was “inactive” in each case. The Potency in experiment [7] is 20.9 µM (active).
Consider `Nc1nc(NCCNc2ncc(-n3ccnc3)c(-c3ccc(Cl)cc3Cl)n2)ccc1[N+](=O)[O-]`, for which the Potency was 26.4 µM (active) in [1]; 18.7 µM (active) in [3]; 10.5 µM (active) in experiment [8]; 24.3 µM (active) in [4]; 14.8 µM (active) in [5]; 19.3 µM (active) in [6]. The Potency in experiment [7] and in experiment [9] was 14.8 µM (active) throughout.
As to `Cc1c(CN2CCN(S(C)(=O)=O)CC2)sc2c(N3CCOCC3)nc(-c3cnc(N)nc3)nc12`, the Potency in experiment [1] is 0.332 µM (active); in [2] it was 1.92 µM (active); in [5], 0.105 µM (active); in experiment [7] it was 0.132 µM (active); in [9] it was 0.0372 µM (active).
